The results in this text go back to PubChem BioAssay (NCATS).

Where “and” joins values, the source holds several entries; their conditions need not be identical. Equal entries are not always repeated. Inconclusive results are not listed. More than one record can exist for a structure, and the calls need not agree. A number with no mark means an inactive call. Calls of active or inactive are those of the source. Calls follow the shape of the dose curve; as a rule, active = well fitted curve in the direction sought with a large enough effect; inconclusive = small, poorly fitted or top-dose-only effect, or another doubt; inactive = no such curve, though single readings can be large; an effect the other way counts as inactive or inconclusive.

Test [1] addresses Cytochrome P450 3A7 (Homo sapiens) (UniProt P24462). Put plainly: Cytochrome P450 family 3 subfamily A member 7 (CYP3A7) small molecule antagonists: luciferase biochemical qHTS assay (AID 1963596). Also: nearly all actives have a fitted effect of over 40% in size. Also: potency is read from the fitted curve at half-maximal effect. The conditions noted are these: P450-Glo CYP3A7 enzyme luminescence, 1 h; series mostly up to 57.4 µM. The essentials:
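Luminescence read-out (relative luminescence units) after 20 min with detection reagent, which stops the reaction. Enzyme, proluciferin substrate and compound preincubated 10 min, RT; NADPH regeneration system then started 1 h reaction. Ketoconazole as positive control.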
(qHTS replaces the single test concentration by a dilution series.)

A short description of test [2]: Viability qHTS for spleen associated tyrosine kinase inhibitor (SYKi) naive MV4-11 cells (AID 1963823). Also: nearly all actives have a fitted effect of over 40% in size. Also: potency is read from the fitted curve at half-maximal effect. The conditions noted are these: MV4-11 AML viability, CellTiter-Glo luminescence, 72 h; series mostly up to 45 µM. The essentials: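 Viability of MV4-11 AML cells lacking prior SYK inhibitor exposure is scored by CellTiter-Glo luminescence following 72 hr compound incubation at 37 C, 5% CO2, seeded at 500 cells per well.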

The nature of test [3]: Viability qHTS for spleen associated tyrosine kinase inhibitor (SYKi) drug resistant MV4-11 cells (AID 1963824). Also: nearly all actives have a fitted effect of over 35% in size. Also: potency is read from the fitted curve at half-maximal effect. The settings on record: SYKi-resistant MV4-11 viability, CellTiter-Glo, 72 h; series mostly up to 45 µM. In outline:
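SYK inhibitor-resistant MV4-11 AML cells, 500 per well, added to predispensed compounds and incubated 72 hr at 37 C, 5% CO2. Viability measured by CellTiter-Glo luminescence after 10 min at room temperature.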

A short description of test [4]: Cellular viability qHTS for adrenocortical cancer (ACC) cell line SW-13 (AID 1963989).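 Also: cells grown in serum-free medium with ITS supplement; % is scaled to controls: 0 for no effect and ±100 for the full control effect; nearly all actives have a fitted effect of over 65% in size.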 The conditions noted are these: SW-13 ACC cells viability, CellTiter-Glo, 48 h; activity (max response): active compounds read low. In outline: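 Luminescent ATP read-out (CellTiter-Glo, 20 min at room temperature) measured metabolically competent SW-13 cells after 48 h compound treatment. Final concentrations spanned up to 46 uM; bortezomib served as positive control.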

Test [5] can be described thus: Cellular viability qHTS for adrenocortical cancer (ACC) cell line NCI-H295R (AID 1963990).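 Also: 0% = DMSO only wells and -100% = full killing with cytotoxic reference compound; nearly all actives have a fitted effect of over 60% in size.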 The conditions noted are these: CellTiter-Glo ATP luminescence, 48 h; series mostly up to 46.1 µM. The essentials:
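IC50 and maximal efficacy derive from four-parameter logistic modelling of titration curves, with reads scaled between DMSO-only wells (0%) and doxorubicin hydrochloride (100% inhibition). Compounds spanned up to 46 uM over 48 h.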

Sequence of Cytochrome P450 3A7 (Homo sapiens) (P24462 whole entry, looked up): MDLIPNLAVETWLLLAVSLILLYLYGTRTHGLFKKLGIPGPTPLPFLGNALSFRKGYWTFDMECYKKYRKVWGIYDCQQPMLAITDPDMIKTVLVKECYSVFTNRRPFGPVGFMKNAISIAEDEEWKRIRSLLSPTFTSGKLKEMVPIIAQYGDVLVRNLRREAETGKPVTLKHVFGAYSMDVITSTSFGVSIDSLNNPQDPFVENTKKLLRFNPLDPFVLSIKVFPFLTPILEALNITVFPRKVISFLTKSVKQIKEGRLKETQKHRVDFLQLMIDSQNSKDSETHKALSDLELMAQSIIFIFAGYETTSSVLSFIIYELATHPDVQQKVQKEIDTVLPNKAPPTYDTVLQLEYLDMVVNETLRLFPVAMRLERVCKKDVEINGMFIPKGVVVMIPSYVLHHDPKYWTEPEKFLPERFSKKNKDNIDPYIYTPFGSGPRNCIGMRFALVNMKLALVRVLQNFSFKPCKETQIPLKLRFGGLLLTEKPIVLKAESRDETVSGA

In the case of `COc1ccccc1C(=O)Nc1cccc(NC(=O)c2cccc(C)c2)c1`, in test [1], the Potency entry is “inactive”.

Regarding `O=C(O)c1n[nH]c2c1C[C@H]1C[C@@H]21`, in test [1], the Potency entry is “inactive”.

As for `CCCCC(O)c1ccccc1` (stereo not drawn), in test [1], the Potency entry is “inactive”.

Regarding `Nc1nccs1`, the Potency result in test [1] was “inactive”.

`Cc1nc(C)c(-c2ccc(C3CCC(CC(=O)O)CC3)cc2)nc1C(N)=O` (stereo not drawn): in test [1], the Potency result is “inactive”.

`NC[C@H]1CCC[C@@H](CNC(=O)[C@@H](Cc2c[nH]c3ccccc23)NC(=O)N2CCC3(C=Cc4ccccc43)CC2)C1`: in test [1], the Potency entry was “inactive”.

For `CCOC(=O)C1=C(O)c2ccccc2S(=O)(=O)N1C`, the Potency entry in test [1] was “inactive”.

Regarding `CC(C)(C)C1CCN(C(=O)n2ncc(C(O)(c3ccccc3)c3ccccc3)n2)CC1`, the Potency entry in test [1] was “inactive”. The Potency in test [2] is 20600 nM (active); in test [3], 8200 nM (active).

`Cn1ncnc1COc1nn2c(-c3cc(F)ccc3F)nnc2cc1C(C)(C)C`: the Potency in test [1] was 4470 nM (active). The Potency entry in test [2] and in test [3] was “inactive” each time.

For `N#Cc1ccc(C(=O)N2CCC3(CC2)N=C(N)c2c(F)ccc(F)c2N3)cn1`, the Potency result in test [1], in test [2] and in test [3] was “inactive” each time.

`COc1ccc(C(=O)c2ccccc2)c(O)c1`: the Potency entry in test [1], in test [2] and in test [3] was “inactive” each time.

As for `CCc1cc(CN2CC(C(=O)O)C2)sc1-c1noc(-c2ccc(Oc3ccccc3)cc2)n1`, the Potency result in test [1], in test [2] and in test [3] was “inactive” in each case.

In the case of `COc1cccc(OC)c1-c1ccc(C[C@H](NC(=O)c2c(Cl)cccc2Cl)C(=O)O)cc1`, the Potency entry in test [1], in test [2] and in test [3] was “inactive” in each case.

As to `CNC(=O)c1cnn(-c2nc(N)c3ncn([C@@H]4O[C@H](CO)[C@@H](O)[C@H]4O)c3n2)c1`, the Potency result in test [1], in test [2] and in test [3] was “inactive” in each case.

In the case of `NC(=O)c1ccc([N+](=O)[O-])cc1Cl`, the Potency entry in test [1], in test [2] and in test [3] was “inactive” each time.

As to `CNS(=O)(=O)c1ccccc1Nc1nc(Nc2ccc(N3CCN(C)CC3)cc2OC)ncc1Br`, the Potency entry in test [1] is “inactive”. Further, the Potency in test [2] was 18.4 nM (active); in test [3], 32.6 nM (active).

`O=C(c1ccccn1)c1cnn2c(-c3ccncc3)ccnc12`: the Potency result in test [1], in test [2] and in test [3] was “inactive” in each case.

For `O=C(c1ccc(F)cc1)C1CCN(CCn2c(=O)nc3n(c2=O)CCCC3)CC1`, the Potency entry in test [1], in test [2] and in test [3] was “inactive” in each case.

As to `O=C(Nc1nc2ccccc2n1CCc1ccccc1)c1ccccc1`, the Potency result in test [1], in test [2] and in test [3] was “inactive” in each case.

Consider `O=C(NCC1CCN(Cc2cccc(Cl)c2)CC1)[C@@H]1CCCN(c2ncnc3c2nc2n3CCCC2)C1`, for which the Potency entry in test [1] is “inactive”. The Potency in test [2] is 2310 nM (active).

For the compound `CCCCN(CCCC)CC(O)c1cc(Cl)cc2c1-c1ccc(Cl)cc1/C2=C/c1ccc(Cl)cc1` (stereo not drawn), in test [1], the Potency entry is “inactive”. Also, the Potency in test [2] is 20900 nM (active); in test [3], 18800 nM (active).

Regarding `CN(C)C/C=C/C(=O)Nc1cccc(C(=O)Nc2ccc(Nc3nccc(-c4cccnc4)n3)cc2)c1`, in test [1], the Potency entry was “inactive”. Also, the Potency in test [2] is 184 nM (active); in test [3], 461 nM (active).

On to `CCOC(=O)n1ccn(C)c1=S`, for which the Potency result in test [1], in test [2] and in test [3] was “inactive” each time.

Turning to `FC(F)(F)c1cc(C(F)(F)F)c2ccc3nc(-c4nnco4)cn3c2n1`, the Potency entry in test [1], in test [2] and in test [3] was “inactive” in each case.

As for `CN1CCN(c2nc(-c3ccc(C(=O)NC4(C(=O)NCC#N)CCCCC4)cc3)cs2)CC1`, the Potency result in test [1], in test [2] and in test [3] was “inactive” each time.

On to `CCN(CC)CCCC(C)Nc1ccnc2cc(Cl)ccc12` (stereo not drawn), for which the Potency entry in test [1] and in test [5] was “inactive” in each case. For the same compound, the Potency in test [2] was 8200 nM (active); in test [3], 10300 nM (active). The viability (% of control) in test [2] is 72.7% [at 9.25 µM]. In test [4], the activity (max response) is 0.695% and -16.4%.

Consider `CC(=O)SCC(=O)c1ccc(NS(=O)(=O)c2ccc(OCCCN(C)C)cc2)nc1`, for which the Potency entry in test [1] was “inactive”. Moreover, the Potency was 2590 nM (active) in test [2] and 2910 nM (active) in test [3].

As for `COc1ccnc(CCc2nc3ncccc3[nH]2)c1`, the Potency entry in test [1], in test [2] and in test [3] was “inactive” each time.

As for `CC(NC(=O)C(O)C(C)C)C(=O)NC1C(=O)N(C)CCc2ccccc21` (stereo not drawn), the Potency result in test [1], in test [2] and in test [3] was “inactive” each time.

As to `CC(C)(C(=O)c1cccnc1)c1cccnc1`, the Potency result in test [1], in test [2] and in test [3] was “inactive” throughout.

For `Cc1cc(Nc2ncc3cc(-c4c(Cl)cccc4Cl)c(=O)n(C)c3n2)ccc1F`, the Potency result in test [1] is “inactive”. Further, the results for the Potency in test [2] and in test [3] were 461 nM (active) and 517 nM (active), respectively.

`CNC(C)C(=O)NC(C(=O)N1CCCC1C(=O)Nc1cccc2ncccc12)C(C)C` (stereo not drawn): the Potency result in test [1] and in test [2] was “inactive” each time. In addition, the Potency in test [3] was 11600 nM (active).

For `COC(=O)c1ccc(N2CCN(C)CC2)c(NC(=O)c2cccc(OC)c2)c1`, the Potency result in test [1], in test [2] and in test [3] was “inactive” throughout.

Consider `N#Cc1ccc2[nH]c(O)c(-c3ccc(CN4CCOCC4)cn3)c2c1`, for which the Potency result in test [1], in test [2] and in test [3] was “inactive” throughout.

With `O=C(O)[C@@H]1C[C@H]2C[C@@H](CCc3nn[nH]n3)CC[C@H]2CN1`, the Potency entry in test [1], in test [2] and in test [3] was “inactive” in each case.
